Most compounds without a hit are left out; they make up all but 4.5% or so of the library.
Rtt109 HAT inh: inhibitors of C. albicans Rtt109/Vps75 HAT, primary screen, biochemical, ThioGlo CoA-SH fluorescence, plate reader; Histone acetyltransferase RTT109 (Candida albicans (strain SC5314 / ATCC MYA-2876)), …; purified Rtt109/Vps75, 4 h; inhibition, % at 34.9 µM; 330,000 tested, 0.16% active;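 active = inhibition of at least 50% in every replicate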
GRK2 inh: compounds blocking aptamer binding on GRK2 – biochemical, human GRK2, bead flow cytometry, HTS, primary screen; Beta-adrenergic receptor kinase 1 (Homo sapiens), P25098; FAM-aptamer displacement from GRK2; inhibition of aptamer binding, % at 10 µM; 330,000 tested, 0.59% active; AID 488847, 2010;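 active = inhibition of aptamer binding above 40%, roughly 3 SD of noise, on plates passing a quality check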;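 note: median bead fluorescence of bound FAM aptamer so fluorescent compounds give negative values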
Rce1 inhib: yeast Rce1p protease inhibitors, primary screen, biochemical, fluorescence, cell-free homogeneous | yeast membranes, quenched prenylated peptide cleavage fluorescence | calls only | 290,000 tested, 0.27% active;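 active = fall in fluorescence gain of 50% or more versus controls, with final raw signal at or below 3038400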;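 note: plate controls were neutral control wells for no effect and wells lacking membranes for full effect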
HDAC3 inhib: HDAC3 deacetylase inhibitors, primary screen, biochemical, fluorescence, cell-free homogeneous; Histone deacetylase 3 (Homo sapiens), O15379; recombinant HDAC3, fluorogenic peptide/trypsin coupled; inhibition, % at 8.3 µM; 320,000 tested, 0.15% active; in the data active = inhibition above about 26%, passing the limit was not always enough
Target sequence (O15379 whole entry, looked up): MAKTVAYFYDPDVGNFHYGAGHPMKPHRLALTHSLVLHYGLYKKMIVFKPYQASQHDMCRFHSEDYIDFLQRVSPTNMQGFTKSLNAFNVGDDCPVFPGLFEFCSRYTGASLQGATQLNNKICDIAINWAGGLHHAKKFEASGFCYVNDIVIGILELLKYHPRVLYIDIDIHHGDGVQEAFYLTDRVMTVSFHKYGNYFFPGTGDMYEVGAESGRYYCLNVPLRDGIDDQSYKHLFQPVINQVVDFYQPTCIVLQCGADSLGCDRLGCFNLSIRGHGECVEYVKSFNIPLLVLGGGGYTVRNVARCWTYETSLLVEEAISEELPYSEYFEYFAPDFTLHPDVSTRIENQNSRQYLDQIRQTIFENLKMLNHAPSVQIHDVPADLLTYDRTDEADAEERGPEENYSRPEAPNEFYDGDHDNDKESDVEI
ALR H2O2 inh: inhibitors of human ALR sulfhydryl oxidase, primary screen, biochemical, H2O2 detection, HRP-luminol luminescence, single point | inhibition, % (test concentration not listed) | 290,000 tested, 3.8% active | purified ALR, DTT oxidation | FAD-linked sulfhydryl oxidase ALR (Homo sapiens), P55789;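 active = mean replicate inhibition above about 79%, with every replicate also reaching it, limit read from the data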
Target sequence (P55789 whole entry, looked up): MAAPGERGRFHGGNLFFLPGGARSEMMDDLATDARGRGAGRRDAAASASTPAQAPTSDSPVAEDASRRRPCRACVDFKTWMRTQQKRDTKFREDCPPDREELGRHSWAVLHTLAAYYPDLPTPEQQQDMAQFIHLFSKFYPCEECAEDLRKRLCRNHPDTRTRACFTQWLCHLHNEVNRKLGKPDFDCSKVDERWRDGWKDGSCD
Efflux pump inh: inhibitors of Candida efflux pumps in yeast, primary screen, S. cerevisiae, Nile Red, multiplex | S. cerevisiae Candida pump triplex | inhibition, % at 10 µM | 330,000 tested, 0.44% active;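 active = plate passing quality check with inhibition over a set limit, or well fluorescence over plate mean plus 4 SD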;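 note: Nile Red retained in pooled yeast measured as flow cytometry median fluorescence; 0% = buffer negative control and 100% = Enniatin B positive control; higher means more Nile Red kept so more efflux inhibition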
Cmpd fluor yeast: flagged as fluorescent in efflux inhibitor counter-screen; shares compounds with Efflux pump inh; S. cerevisiae AD/pABC3, compound fluorescence, flow cytometry; fluorescence ratio to DMSO, % at 10 µM; 1,700 tested, 4% active;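 active = fluorescence ratio to DMSO above its plate's cutoff, the plate mean ratio plus 5 SD, cut at about 210% in these data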;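 note: unstained yeast with no Nile Red so the signal is compound autofluorescence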
CaMdr1 efflux inh: inhibitors of Candida albicans Mdr1 efflux, confirmation, flow cytometry, singleplex, Cherry Pick1 set; shares compounds with Efflux pump inh; S. cerevisiae AD/CaMDR1, Nile Red efflux; inhibition, % at 10 µM; 1,700 tested, 1% active; AID 588518, 2011; in the data active = inhibition above about 26%;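 note: 0% = DMSO vehicle and 100% = reference inhibitor; higher means more Nile Red retained so more efflux inhibition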
Cdr2 pump inh: inhibitors of Candida albicans Cdr2 efflux pump, confirmation, S. cerevisiae AD/CaCDR2, flow cytometry, cherry pick 1, singleplex. shares compounds with Efflux pump inh. Nile Red retention. Nile Red retention ratio vs DMSO, % at 10 µM. 1,700 tested, 4% active; in the data active = Nile Red retention ratio vs DMSO above about 190%;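 note: higher ratio means more blocking of Cdr2 efflux of the dye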
CaCdr1 efflux inh: inhibitors of Candida albicans Cdr1 efflux pump, confirmation, S. cerevisiae AD/CaCDR1, flow cytometry, cherry pick 1, singleplex. Nile Red efflux. 1,700 tested, 1% active. inhibition, % at 10 µM. shares compounds with Efflux pump inh;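 active = inhibition above the screen-wide mean plus twice its standard deviation, cut at about 32% in these data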
* marks the source's active call; other numbers are inactive results.

Results for CCOC(=O)c1ccc(S(=O)(=O)NNS(=O)(=O)c2ccc(C)cc2)cc1 ?
Rtt109 HAT inh: 4.9; GRK2 inh: 0.0; Rce1 inhib: inactive; HDAC3 inhib: 2.1; ALR H2O2 inh: 15.4; Efflux pump inh: 2.1*; Cmpd fluor yeast: 96.9; CaMdr1 efflux inh: -0.1; Cdr2 pump inh: 100.8; CaCdr1 efflux inh: 0.0

Results for CN1C(=O)NC(c2ccc(O)cc2)C2=C1CN(c1ccccc1)C2=O (centres undefined) ?
Rtt109 HAT inh: -3.8; GRK2 inh: 0.0; Rce1 inhib: inactive; HDAC3 inhib: -11.3; ALR H2O2 inh: -4.6; Efflux pump inh: -0.1

What do the screens show for `CCN(C(=O)CN1CCCCC1)c1c(N)n(Cc2ccccc2)c(=O)[nH]c1=O`?
Rtt109 HAT inh: 1.5; GRK2 inh: 0.0; HDAC3 inhib: 1.3; ALR H2O2 inh: 0.8; Efflux pump inh: -0.1

What do the screens show for `CCCCCCCCCCn1ccc(=N)cc1`?
Rtt109 HAT inh: -0.7; GRK2 inh: 0.0; Rce1 inhib: inactive; HDAC3 inhib: 4.1; Efflux pump inh: 1.3

What do the screens show for `Cc1ccc(Nc2nc(Cl)nc(NC(C)(C)C)n2)cc1`?
Rtt109 HAT inh: 2.2; GRK2 inh: 0.0; Rce1 inhib: inactive; HDAC3 inhib: 7.9; ALR H2O2 inh: 9.2; Efflux pump inh: 1.1*; Cmpd fluor yeast: 172.2; CaMdr1 efflux inh: 0.7; Cdr2 pump inh: 99.7; CaCdr1 efflux inh: 0.2

What do the screens show for `COc1ccc(-c2nc(C(N)=O)c3[nH]c(=O)n(-c4ccccc4OC)c3n2)c(OC)c1`?
Rtt109 HAT inh: 7.3; GRK2 inh: 2.0; Rce1 inhib: inactive; HDAC3 inhib: 2.3; ALR H2O2 inh: -9.8; Efflux pump inh: -0.1; Cmpd fluor yeast: 98.9; CaMdr1 efflux inh: -0.4; Cdr2 pump inh: 92.0; CaCdr1 efflux inh: 0.0

What do the screens show for `COC(=O)c1ccc(S(=O)(=O)NCc2ccc(OC)cc2)n1C`?
Rtt109 HAT inh: 4.9; GRK2 inh: 0.0; Rce1 inhib: inactive; HDAC3 inhib: 3.4; ALR H2O2 inh: 0.2; Efflux pump inh: 2.5*; Cmpd fluor yeast: 102.2; CaMdr1 efflux inh: -0.1; Cdr2 pump inh: 98.1; CaCdr1 efflux inh: 0.2

What do the screens show for `COCCN(Cc1nc(C2(c3ccc(C)cc3)CCCC2)no1)C(C)C`?
Rtt109 HAT inh: 6.3; GRK2 inh: 1.0; Rce1 inhib: inactive; HDAC3 inhib: 12.3; ALR H2O2 inh: -11.8; Efflux pump inh: 0.1

What do the screens show for `COC(=O)/C(C#N)=C/c1ccc(OC(=O)c2ccccn2)cc1`?
Rtt109 HAT inh: -8.6; GRK2 inh: 0.0; Rce1 inhib: inactive; HDAC3 inhib: 5.4; ALR H2O2 inh: 69.5; Efflux pump inh: -0.1

What do the screens show for `COc1ccc(/C=C(\C#N)C(=O)Nc2cccc3ncccc23)cc1OC`?
Rtt109 HAT inh: -14.4; GRK2 inh: 0.0; Rce1 inhib: inactive; HDAC3 inhib: 2.6; Efflux pump inh: 0.2; Cmpd fluor yeast: 97.2; CaMdr1 efflux inh: -0.1; Cdr2 pump inh: 97.5; CaCdr1 efflux inh: 0.0

How did CCOC(=O)c1c(C)[nH]c(C)c1S(=O)(=O)N(C)CC(=O)Nc1ccccc1F do in these assays?
Rtt109 HAT inh: 16.1; GRK2 inh: 0.0; Rce1 inhib: inactive; HDAC3 inhib: 1.8; ALR H2O2 inh: -1.8; Efflux pump inh: 0.0

Results for CCOc1cccc(-c2nc(C(N)=O)c3[nH]c(=O)n(-c4cccc(Cl)c4)c3n2)c1O ?
Rtt109 HAT inh: -10.3; GRK2 inh: 4.0; Rce1 inhib: inactive; HDAC3 inhib: 5.1; ALR H2O2 inh: 5.7; Efflux pump inh: 0.1; Cmpd fluor yeast: 105.0; CaMdr1 efflux inh: 0.3; Cdr2 pump inh: 122.6; CaCdr1 efflux inh: 0.1

Results for Cc1ccccc1NC(=S)NCc1ccccc1 ?
Rtt109 HAT inh: 4.6; GRK2 inh: 0.0; Rce1 inhib: inactive; HDAC3 inhib: -7.9; ALR H2O2 inh: 13.0; Efflux pump inh: 8.9*; Cmpd fluor yeast: 94.8; CaMdr1 efflux inh: -0.2; Cdr2 pump inh: 111.6; CaCdr1 efflux inh: -0.1

What do the screens show for `Cc1ccc(CNC(=O)C2CCC(=O)N(C3CCCC3)C2)c(F)c1F` (centres undefined)?
Rtt109 HAT inh: 0.7; GRK2 inh: 2.0; Rce1 inhib: inactive; HDAC3 inhib: 8.8; ALR H2O2 inh: -8.7; Efflux pump inh: 0.0

Results for Cc1cc(Br)ccc1NC(=O)C1C2CCC(O2)C1C(=O)O (centres undefined) ?
Rtt109 HAT inh: -6.2; GRK2 inh: 2.0; Rce1 inhib: inactive; HDAC3 inhib: -8.5; ALR H2O2 inh: -2.4; Efflux pump inh: -0.1

Results for CC(=O)c1ccc2c(c1)C1C=CCC1C(C(=O)O)N2 (centres undefined) ?
Rtt109 HAT inh: 17.8

What do the screens show for `CNC(=S)N(CCc1cccc(C)c1)Cc1cc2cc(OC)c(OC)cc2[nH]c1=O`?
Rtt109 HAT inh: 9.2; GRK2 inh: 4.0; Rce1 inhib: inactive; HDAC3 inhib: -8.5; ALR H2O2 inh: 1.9; Efflux pump inh: 1.7*; Cmpd fluor yeast: 106.2; CaMdr1 efflux inh: -0.1; Cdr2 pump inh: 93.5; CaCdr1 efflux inh: 0.2

How did C=CCOc1ccc(/C=C\c2nc(O)c([N+](=O)[O-])c(=O)[nH]2)cc1OC do in these assays?
Rtt109 HAT inh: 6.2; GRK2 inh: 0.0; Rce1 inhib: inactive; HDAC3 inhib: 10.8; ALR H2O2 inh: 67.2; Efflux pump inh: -0.1

How did CCC(C)CCN1CCN=C1Nc1ccccc1 (centres undefined) do in these assays?
Rtt109 HAT inh: 4.4; GRK2 inh: 0.0; HDAC3 inhib: -7.0; ALR H2O2 inh: 34.6; Efflux pump inh: 0.1
